The nature of test [1]: Quantitative high throughput screen for delayed death inhibitors of the malarial parasite plastid, 96 hour incubation (AID 488745). Note: nearly all actives have a fitted effect of over 70% in size. Note: potency is the fitted concentration of half-maximal effect. The method, boiled down: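 Decreased firefly luciferase luminescence indicates inhibited growth of reporter-integrated P. falciparum after two generations (96 h, 37 C, 5% CO2). Infected erythrocytes at 0.1% parasitemia, 2% hematocrit, in Albumax-supplemented RPMI 1640.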

Test [2] in a line: Quantitative high throughput screen for delayed death inhibitors of the malarial parasite plastid, 48 hour incubation (AID 488752). Note: nearly all actives have a fitted effect of over 65% in size. Note: potency is the fitted concentration of half-maximal effect. A digest of the protocol:
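One-generation (48 h) growth assay: a decrease in luciferase signal from an integrated reporter in P. falciparum-infected red cells (0.1% parasitemia, 2% hematocrit) after compound exposure at 37 C indicates parasite inhibition.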

For test [3], the target named is Thioredoxin reductase 1, cytoplasmic (Rattus norvegicus) (UniProt O89049). The test is described as follows: qHTS Assay for Substrates of Mammalian Selenoprotein Thioredoxin Reductase 1 (TrxR1) (AID 488772).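 Note: series mostly up to about 57 µM; a drop in NADPH fluorescence below the no-compound background marks a TrxR1 substrate.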 A digest of the protocol:
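In this dual-purpose format, potential substrates are identified from the first fluorescence read after selenite addition, not from the 8-minute delta. Rat enzyme is preincubated with NADPH and then with compound at ~22 deg C.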
For orientation: In qHTS, concentration-response curves come from the screen itself.

For test [4] the target is unchanged. Briefly: qHTS Assay for Inhibitors of Mammalian Selenoprotein Thioredoxin Reductase 1 (TrxR1) (AID 488773). Note: nearly all actives have a fitted effect of over 40% in size. Note: potency is the fitted concentration of half-maximal effect. The following applies: Potency: inhibition. The method, boiled down: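 Inhibition is scored from the loss of NADPH fluorescence between first and last reads of an 8-min kinetic run. Selenite (400 uM) was the substrate, added after 15 min compound preincubation at room temperature.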

Test [5] deals with Flap endonuclease 1 (Homo sapiens) (UniProt P39748). The test is described as follows: qHTS Validation Assay for the Inhibitors of Human Flap endonuclease 1 (FEN1) (AID 488816). Note: potency is the fitted concentration of half-maximal effect. A digest of the protocol:
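Steps: add FEN1 (10 nM reagent) or buffer only; pin compounds; hold 15 min at room temperature; start with substrate, 50 nM final; read at 0 and 15 min; correct, normalize and fit a four-parameter Hill curve.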

Test [6] concerns the target M-phase phosphoprotein 8 (Homo sapiens) (UniProt Q99549). The test is described as follows: qHTS Validation Assay for Inhibitors for MPP8 Chromodomain Interactions with Methylated Histone Tails (AID 488949). Note: nearly all actives have a fitted effect of over 55% in size. Note: potency is the fitted concentration of half-maximal effect. The method, boiled down:
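AlphaScreen proximity signal from streptavidin donor and Ni-chelate acceptor beads (10 ug/mL each) reported binding of MPP8 to trimethyl-K9 H3(1-18) peptide, both at 50 nM. The complex formed 30 min before a 30 min compound exposure at room temperature, in PBS pH 7.4.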

Test [7] deals with Methanococcus maripaludis chaperonin (MmCpn) (UniProt Q6LX38). Briefly: High-Throughput Screening for Modulators of Cytosolic Chaperonin Activity: MmCpn Primary Screen (AID 488978).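 Note: 50 nM MmCpn enzyme hydrolysing 30 µM ATP at 37 °C.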 The method, boiled down: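 ATPase activity of 50 nM MmCpn was assayed with 30 uM ATP, 10 minutes at 37C, after a 5 min compound preincubation at room temperature. ADP production was read as HTRF emission at 590 and 665 nm.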

Test [8] deals with Transient receptor potential cation channel subfamily V member 1 (Homo sapiens) (UniProt Q8NER1). Briefly: HTS Assay for Compounds that Act as Enhancers of the Vanilloid Receptor 1 (AID 488979). A digest of the protocol:
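TRPV1-expressing cells loaded with Fluo-8 calcium dye; compounds added and calcium influx read kinetically for 3 min (agonist phase), then capsaicin at EC20 added and read 2 min more for enhancement. Fluorescence ex 480/em 520 nm.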

The target of test [9] is Thyrotropin receptor (Homo sapiens) (UniProt P16473). The test is described as follows: qHTS Assay for Antagonists of the Thyroid Stimulating Hormone Receptor (AID 488980). Note: series mostly up to about 58 µM. A digest of the protocol:
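Inhibition of cAMP raised by EC80 TSH (4 nM final) was read by HTRF, with lysate cAMP competing against cAMP-d2 for cryptate antibody after 30 min at room temperature. The cells were transfected HEK293 held in phosphodiesterase inhibitor RO 20-1724 at 70 uM.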

Test [10] concerns the target Chromobox protein homolog 1 (Homo sapiens) (UniProt P83916). The test is described as follows: qHTS Validation Assay for Inhibitors of HP1-beta Chromodomain Interactions with Methylated Histone Tails (AID 488953). Note: nearly all actives have a fitted effect of over 50% in size. Note: potency is the fitted concentration of half-maximal effect. A digest of the protocol:
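AlphaScreen proximity signal from streptavidin donor and nickel chelate acceptor beads (final 10 ug/mL) after 30 min dark incubation. Compounds had 30 min at room temperature with preformed complex of 50 nM HP1-beta and 50 nM b-H3(1-18)K9me3 in PBS pH 7.4 with 0.01% Tween-20.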

Results filed as inconclusive are left out. The source made the active and inactive calls. Calls come from the whole dose curve; as a rule, active = well fitted curve in the direction sought with a large enough effect; inconclusive = small, poorly fitted or top-dose-only effect, or another doubt; inactive = no such curve, though single readings can be large; an effect the other way counts as inactive or inconclusive.

Chain of Thyrotropin receptor (Homo sapiens) (P16473 whole entry, looked up): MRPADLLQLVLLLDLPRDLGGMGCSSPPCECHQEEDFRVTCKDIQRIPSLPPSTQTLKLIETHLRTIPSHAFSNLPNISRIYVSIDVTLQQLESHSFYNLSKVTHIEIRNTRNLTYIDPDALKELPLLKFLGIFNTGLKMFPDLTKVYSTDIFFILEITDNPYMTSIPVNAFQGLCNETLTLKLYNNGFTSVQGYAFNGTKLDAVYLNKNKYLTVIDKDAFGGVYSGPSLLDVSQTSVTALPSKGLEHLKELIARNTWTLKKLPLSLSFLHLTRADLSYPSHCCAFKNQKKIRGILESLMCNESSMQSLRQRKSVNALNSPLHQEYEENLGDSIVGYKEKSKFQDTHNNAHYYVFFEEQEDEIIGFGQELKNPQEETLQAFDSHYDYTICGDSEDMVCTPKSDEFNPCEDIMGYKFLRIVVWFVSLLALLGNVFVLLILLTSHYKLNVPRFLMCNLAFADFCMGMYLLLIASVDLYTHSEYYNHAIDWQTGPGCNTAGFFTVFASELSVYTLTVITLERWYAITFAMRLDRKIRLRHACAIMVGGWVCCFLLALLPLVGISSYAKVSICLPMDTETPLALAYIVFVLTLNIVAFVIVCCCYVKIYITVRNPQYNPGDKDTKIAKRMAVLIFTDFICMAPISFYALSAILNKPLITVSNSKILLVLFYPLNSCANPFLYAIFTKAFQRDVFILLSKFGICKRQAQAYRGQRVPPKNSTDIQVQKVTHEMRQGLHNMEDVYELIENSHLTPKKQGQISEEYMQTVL
Chain of Flap endonuclease 1 (Homo sapiens) (P39748 whole entry, looked up): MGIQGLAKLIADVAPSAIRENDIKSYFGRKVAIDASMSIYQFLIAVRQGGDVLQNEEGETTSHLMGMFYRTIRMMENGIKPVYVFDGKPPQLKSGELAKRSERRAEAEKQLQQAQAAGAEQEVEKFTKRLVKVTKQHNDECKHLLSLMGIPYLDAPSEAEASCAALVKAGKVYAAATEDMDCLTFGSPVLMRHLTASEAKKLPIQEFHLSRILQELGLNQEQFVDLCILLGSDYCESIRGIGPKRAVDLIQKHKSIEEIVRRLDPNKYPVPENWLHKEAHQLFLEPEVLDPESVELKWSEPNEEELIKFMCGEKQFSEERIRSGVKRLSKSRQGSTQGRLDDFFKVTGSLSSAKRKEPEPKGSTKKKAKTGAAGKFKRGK
Chain of Chromobox protein homolog 1 (Homo sapiens) (P83916 whole entry, looked up): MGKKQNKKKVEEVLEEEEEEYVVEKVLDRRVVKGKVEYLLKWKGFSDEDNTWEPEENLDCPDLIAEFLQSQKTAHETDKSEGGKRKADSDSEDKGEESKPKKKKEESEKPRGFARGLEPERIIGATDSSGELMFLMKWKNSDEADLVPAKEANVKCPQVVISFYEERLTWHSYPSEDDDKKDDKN
Chain of Thioredoxin reductase 1, cytoplasmic (Rattus norvegicus) (O89049 whole entry, looked up): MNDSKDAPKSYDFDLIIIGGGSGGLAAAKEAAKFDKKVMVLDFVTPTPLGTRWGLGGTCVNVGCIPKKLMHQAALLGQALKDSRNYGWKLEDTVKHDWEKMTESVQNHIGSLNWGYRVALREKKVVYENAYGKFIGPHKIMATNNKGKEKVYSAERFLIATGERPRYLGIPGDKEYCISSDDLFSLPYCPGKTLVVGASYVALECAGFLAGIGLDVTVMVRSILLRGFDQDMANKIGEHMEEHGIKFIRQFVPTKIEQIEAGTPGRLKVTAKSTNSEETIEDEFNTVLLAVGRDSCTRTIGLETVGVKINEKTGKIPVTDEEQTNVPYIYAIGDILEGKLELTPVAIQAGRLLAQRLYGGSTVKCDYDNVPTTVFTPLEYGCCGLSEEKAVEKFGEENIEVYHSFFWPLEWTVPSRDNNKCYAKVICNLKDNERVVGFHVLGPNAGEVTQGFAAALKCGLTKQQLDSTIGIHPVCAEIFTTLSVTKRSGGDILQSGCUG
Chain of Transient receptor potential cation channel subfamily V member 1 (Homo sapiens) (Q8NER1 whole entry, looked up): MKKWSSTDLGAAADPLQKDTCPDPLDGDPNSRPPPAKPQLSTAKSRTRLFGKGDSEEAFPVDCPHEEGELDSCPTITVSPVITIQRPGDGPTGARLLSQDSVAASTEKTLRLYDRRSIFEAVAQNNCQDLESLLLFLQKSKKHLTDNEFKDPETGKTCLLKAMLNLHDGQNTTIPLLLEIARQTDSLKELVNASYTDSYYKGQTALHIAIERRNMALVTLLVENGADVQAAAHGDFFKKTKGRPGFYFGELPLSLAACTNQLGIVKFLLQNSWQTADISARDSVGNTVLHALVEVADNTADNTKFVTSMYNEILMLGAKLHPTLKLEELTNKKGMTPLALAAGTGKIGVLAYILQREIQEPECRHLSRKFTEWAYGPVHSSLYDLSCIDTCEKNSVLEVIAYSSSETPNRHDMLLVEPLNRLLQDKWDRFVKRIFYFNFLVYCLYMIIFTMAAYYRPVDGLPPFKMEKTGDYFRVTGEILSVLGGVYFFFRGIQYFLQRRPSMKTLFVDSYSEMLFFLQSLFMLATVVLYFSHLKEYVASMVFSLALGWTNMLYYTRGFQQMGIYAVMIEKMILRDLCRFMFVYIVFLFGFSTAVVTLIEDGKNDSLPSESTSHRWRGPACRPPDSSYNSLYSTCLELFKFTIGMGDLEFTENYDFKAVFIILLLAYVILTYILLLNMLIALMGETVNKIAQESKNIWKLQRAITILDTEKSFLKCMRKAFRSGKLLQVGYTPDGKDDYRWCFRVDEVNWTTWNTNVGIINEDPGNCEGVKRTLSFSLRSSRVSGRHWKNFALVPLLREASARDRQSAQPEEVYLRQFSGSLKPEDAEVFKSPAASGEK
Chain of M-phase phosphoprotein 8 (Homo sapiens) (Q99549 whole entry, looked up): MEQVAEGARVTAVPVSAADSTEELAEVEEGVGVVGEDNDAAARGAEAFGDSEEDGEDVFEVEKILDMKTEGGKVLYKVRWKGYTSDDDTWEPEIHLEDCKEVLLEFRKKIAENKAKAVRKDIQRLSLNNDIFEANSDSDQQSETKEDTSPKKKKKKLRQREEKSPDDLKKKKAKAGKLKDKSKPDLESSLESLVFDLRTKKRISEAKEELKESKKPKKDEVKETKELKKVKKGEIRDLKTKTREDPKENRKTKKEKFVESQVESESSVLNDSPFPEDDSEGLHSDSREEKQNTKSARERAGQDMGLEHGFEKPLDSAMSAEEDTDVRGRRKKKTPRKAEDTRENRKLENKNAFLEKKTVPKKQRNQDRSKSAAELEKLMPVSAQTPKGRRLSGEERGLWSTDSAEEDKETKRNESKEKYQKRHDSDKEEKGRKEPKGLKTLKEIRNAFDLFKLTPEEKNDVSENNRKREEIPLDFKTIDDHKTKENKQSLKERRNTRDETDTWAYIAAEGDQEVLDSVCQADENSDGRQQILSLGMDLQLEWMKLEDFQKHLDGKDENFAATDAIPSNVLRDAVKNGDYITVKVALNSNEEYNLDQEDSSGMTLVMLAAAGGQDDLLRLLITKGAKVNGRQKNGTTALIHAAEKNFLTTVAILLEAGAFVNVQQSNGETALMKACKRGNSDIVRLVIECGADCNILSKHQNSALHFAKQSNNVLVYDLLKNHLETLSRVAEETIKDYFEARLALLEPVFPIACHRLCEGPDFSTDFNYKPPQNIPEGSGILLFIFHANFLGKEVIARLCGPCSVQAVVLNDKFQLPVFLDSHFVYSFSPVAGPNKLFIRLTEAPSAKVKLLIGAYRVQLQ
Chain of Methanococcus maripaludis chaperonin (MmCpn) (Q6LX38 1-543): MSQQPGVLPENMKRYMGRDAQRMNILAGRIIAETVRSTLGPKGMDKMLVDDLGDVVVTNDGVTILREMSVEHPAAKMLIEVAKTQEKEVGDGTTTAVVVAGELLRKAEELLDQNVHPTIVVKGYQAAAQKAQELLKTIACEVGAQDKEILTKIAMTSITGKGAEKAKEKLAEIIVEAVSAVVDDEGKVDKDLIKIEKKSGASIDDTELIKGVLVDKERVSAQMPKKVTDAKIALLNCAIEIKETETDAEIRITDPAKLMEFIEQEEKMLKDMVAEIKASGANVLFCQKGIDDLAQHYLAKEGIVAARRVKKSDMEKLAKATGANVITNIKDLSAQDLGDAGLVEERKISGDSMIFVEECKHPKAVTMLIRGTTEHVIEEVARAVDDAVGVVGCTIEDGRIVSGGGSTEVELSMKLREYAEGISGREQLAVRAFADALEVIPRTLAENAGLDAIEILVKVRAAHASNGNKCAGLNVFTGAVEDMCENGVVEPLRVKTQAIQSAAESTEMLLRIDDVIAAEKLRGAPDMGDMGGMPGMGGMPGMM

Regarding `C=CCN1C[C@@H](C)N([C@H](c2ccc(C(=O)N(CC)CC)cc2)c2cccc(OC)c2)C[C@@H]1C`, the values for the Potency in test [1] and in [2] were 4.65 µM (active) and 5.22 µM (active), respectively. In addition, the molecule was called inactive in [3], in test [7], in [8] and in [9]. For the same molecule, the Potency entry in [4], in [5] and in test [6] was “inactive” each time.

Regarding `NC(=O)COc1c(F)cc(SCCNS(=O)(=O)c2ccccc2)cc1F`, the Potency result in test [1], in test [2], in test [4], in test [5], in test [6] and in [10] was “inactive” in each case. The call in test [3], in test [7], in test [8] and in test [9] was inactive.

For `CN(C(=O)Cc1ccc(Cl)c(Cl)c1)C(CN1CCCC1)c1cccc(OCC(=O)O)c1` (configuration not stated), the Potency entry in [1], in [2], in test [4], in test [5], in test [6] and in test [10] was “inactive” in each case. The outcome in [3], in [7] and in test [8] was inactive.

`CC(N)[C@H](O)c1ccc(O)c(O)c1` (some centres not stated): the Potency entry in [1] and in test [2] was “inactive” each time. The molecule was called inactive in test [3], in test [7] and in test [8]. For the same molecule, the Potency in [4] was 11.9 µM (active); in test [5] it was 2.67 µM (active).

As to `O=C(O)c1cc[c]([Hg][Cl])cc1`, the Potency in [1] is 2.08 µM (active); in test [2] it was 4.15 µM (active); in test [4], 0.299 µM (active); in test [6], 5.32 µM (active); in test [10] it was 39.8 µM (active). Moreover, the call in [3], in test [7] and in test [8] was inactive. Also, the Potency entry in [5] is “inactive”.

On to `CCCN(CCC)CCc1ccc(O)c(O)c1`, for which the Potency entry in [1], in [2], in test [4], in [5] and in test [10] was “inactive” in each case. Besides, the molecule was classed as inactive in [3], in test [7], in test [8] and in test [9].

For the molecule `COc1ccc2[nH]c3c(c2c1)CCNC3`, the Potency entry in test [1], in test [2], in test [4], in [5] and in test [6] was “inactive” throughout. Further, the molecule was classed as inactive in test [3], in test [7] and in [8].

Turning to `Clc1ccc(N2CC3CCC(C2)N3)nn1`, the Potency result in [1], in [2], in [4], in test [5], in [6] and in [10] was “inactive” in each case. Besides, the call in test [3], in [7], in [8] and in [9] was inactive.

Regarding `COc1cc(CC(C)N)c(OC)cc1I` (configuration not stated), the Potency result in test [1], in [2], in test [4] and in [5] was “inactive” in each case. For the same molecule, the molecule was called inactive in [3], in test [7] and in [8].

In the case of `NNC(N)=O`, the Potency result in [1], in test [2], in [4], in [5] and in test [10] was “inactive” in each case. The molecule was called inactive in test [3], in [7] and in test [8].

Turning to `CCCN(CCC)CCc1c[nH]c2ccc(C(N)=O)cc12`, the Potency entry in test [1], in test [2], in [4], in test [5] and in test [10] was “inactive” each time. In addition, the call in test [3], in test [7], in test [8] and in test [9] was inactive.

Turning to `C[Se]C[C@H](N)C(=O)O`, the Potency entry in test [1], in test [2], in test [4], in test [5], in [6] and in test [10] was “inactive” throughout. Besides, the call in test [3], in test [7], in test [8] and in test [9] was inactive.

As for `CC1(C(=O)O)C2CCC(O2)C1(C)C(=O)O` (configuration not stated), the Potency in test [1] is 3.29 µM (active); in [2], 5.22 µM (active); in test [10] it was 0.0084 µM (active). Besides, the molecule was classed as inactive in test [3], in [7] and in test [8]. Moreover, the Potency entry in test [4], in test [5] and in [6] was “inactive” each time.

`O=[N+]([O-])c1cc(O)c(O)c([N+](=O)[O-])c1`: the Potency result in test [1], in test [2], in [4], in [5], in test [6] and in [10] was “inactive” throughout. The call in test [3], in test [7], in test [8] and in [9] was inactive.

For the molecule `C[C@H](Cc1ccc2c(c1)OC(C(=O)O)(C(=O)O)O2)NC[C@H](O)c1cccc(Cl)c1`, the Potency result in test [1], in test [2], in [4], in [5], in test [6] and in test [10] was “inactive” throughout. Further, the molecule was classed as inactive in [3], in [7] and in [8].

For the molecule `C=CCN1CCC23c4c5ccc(O)c4O[C@H]2C(=O)CC[C@@]3(O)C1C5` (some centres not stated), the Potency result in test [1], in [2], in test [4], in test [5], in [6] and in test [10] was “inactive” each time. Besides, the molecule was classed as inactive in test [3], in test [7], in test [8] and in test [9].

On to `C[N+]1(C)CCN(c2ccccc2)CC1`, for which the Potency entry in test [1], in [2], in test [4], in test [5] and in test [6] was “inactive” each time. For the same molecule, the call in test [3], in test [7] and in [8] was inactive.

Take `CCCN(CCC)[C@H]1CCc2c(F)ccc(O)c2C1`: the Potency in test [1] and in test [2] was 2.94 µM (active) in each case. Besides, the outcome in test [3], in test [7], in test [8] and in [9] was inactive. The Potency entry in test [4], in test [5] and in test [6] was “inactive” throughout.

As for `C/C(O)=C(\C#N)C(=O)Nc1cc(Br)ccc1Br`, the Potency result in test [1], in [2], in test [4] and in test [5] was “inactive” throughout. Besides, the result in [3], in test [7], in test [8] and in [9] was inactive.

For `CN1C2CCC1CC(OC(c1ccccc1)c1ccccc1N)C2` (configuration not stated), the Potency entry in [1], in [2], in test [4], in [5] and in test [6] was “inactive” in each case. Moreover, the molecule was classed as inactive in test [3] and in [7].

On to `NC(=O)c1cc(N2CC2)c([N+](=O)[O-])cc1[N+](=O)[O-]`, for which the Potency result in [1], in [2], in test [4], in test [5] and in test [10] was “inactive” throughout. For the same molecule, the molecule was called inactive in test [3], in test [7] and in [8].

With `c1ccc2c(N3CCNCC3)cccc2c1`, the Potency entry in test [1], in [2], in [4], in [5], in [6] and in test [10] was “inactive” throughout. Besides, the outcome in [3], in test [7], in test [8] and in [9] was inactive.

On to `CC(N)c1cccc(Cl)c1Cl` (configuration not stated), for which the Potency result in test [1], in test [2], in [4], in [5] and in test [10] was “inactive” throughout. In addition, the call in test [3], in [7], in test [8] and in [9] was inactive.

Source of the values: PubChem BioAssay (NCATS).
